Measurements from PubChem BioAssay (NCATS).
Inconclusive results are not listed. Calls of active or inactive are those of the source. Calls follow the shape of the dose curve; as a rule, active = well fitted activation curve with a large enough effect; inconclusive = small, poorly fitted or top-dose-only effect; inactive = flat fitted curve, though single readings scatter.

experiment: qHTS for Activators of Parkin Expression: LOPAC Validation Assay (NLuc Reporter) (AID 720572); conditions: Parkin promoter NanoLuc reporter cells, luminescence, percent of positive control, DMSO as zero; series mostly up to 46.1 µM
Excerpt: Parkin is an E3 ubiquitin ligase localized in the cytosol of cells expressed in many tissues, including brain, skeletal muscle, heart and liver tissues. One hour after stress induction by mitochondrial uncouplers (which mimic mitochondria damage by decreasing the mitochondrial inner membrane electrochemical gradient that is used to produce ATP), Parkin translocates from the cytosol to mitochondria in many cultured cell types, including neurons and HeLa cells. Administration of other mitochondrial poisons, such as Paraquat and azide in cells lacking mitochondrial DNA (mtDNA), induces Parkin translocation to mitochondria. […] It was proposed that Parkin (together with Pink1) mediates a mitochondrial quality control pathway to maintain organelle population fidelity by removing damaged mitochondria. Understanding the normal physiologic role of Parkin (and Pink1) may uncover novel treatment strategies for sporadic Parkinson's disease patients with mutation in these genes.
A cell based qHTS in 1536 well format was developed assess modulation of Parkin expression using a neuronal cell line that stably expresses a stably expresses a luminescent coincidence reporter (FLuc and NLuc reporters) behind the Parkin promoter. The LOPAC library is used to validate the assay for quantitative high-throughput screening. The data herein reports the signal from the NLuc reporter. An increase in this signal = activation of Parkin expression. For this assay , a positive control normalized signal increase corresponding to a high quality qHTS curve class in both luminescent channels is the desired outcome for this assay.
NIH Chemical Genomics Center [NCGC]
NIH Molecular Libraries Probe Centers Network [MLPCN]
Assay Submitter (PI): Richard Youle, National Institute of Neurological Disorders and Strokes (NINDS), NIH
[1] Narendra, D., et al., Parkin is recruited selectively to impaired mitochondria and promotes their autophagy. J Cell Biol, 2008. 183(5): p.
[2] Suen, D.F., et al., Parkin overexpression selects against a deleterious mtDNA mutation in heteroplasmic cybrid cells. Proc Natl Acad Sci U S A, 2010. […] 11835-40.
[3] Cheng K, Inglese J. A coincedence reporter-gene system for high-throughput screening. Nat Methods. 2012: 9(10);937
Five microliters (1,500 cells/well) of the Parkin coincidence reporter cells were seeded to 1536 well assay plates (Greiner Catalog # 789173-F) and incubated at 37 C, 5% CO2 for 24 hours. Compounds (23 nL) were pinned using the Kalypsys robotic system equipped with 1536 pin head adaptor in 7-point dose response. The assay plates were incubated for additional 24 hr at 37 C, 5% CO2 followed by a volume reduction in each well to 2 uL using an automated plate washer/aspirator. Following the volume reduction,2 uL of FLuc detection reagent and plates were incubated for 10 minutes at room temperature. The FLuc luminescence signal was obtained using the PerkinElmer ViewLux plate imager and then 2 uL of NanoLuc detection reagent was added to the plates. After another 10 minute incubation, NanoLuc signal was obtained using the PerkinElmer ViewLux plate imager as before. Data from each channel was normalized to DMSO (neutral control) and the positive control compounds (100%).

Row | Compound | outcome
1 | Cc1ncc(CNC(=O)N(CCCl)N=O)c(N)n1 | inactive
2 | CC(=O)[C@H]1CC[C@H]2[C@@H]3CC[C@H]4C[C@H](O)CC[C@]4(C)[C@H]3C(=O)C[C@]12C | inactive
3 | CN1C[C@H](CNC(=O)OCc2ccccc2)C[C@@H]2c3cccc4c3c(cn4C)C[C@H]21 | inactive
4 | CC[C@@H](CO)NC(=O)[C@@H]1C=C2c3cccc4[nH]cc(c34)C[C@H]2N(C)C1 | inactive
5 | COc1ccc(C(CN(C)C)C2(O)CCCCC2)cc1 (stereo not drawn) | inactive
6 | NCC1(CC(=O)O)CCCCC1 | inactive
7 | C[C@@H]1O[C@@H](O[C@H]2C[C@@H](O)[C@]3(CO)[C@H]4[C@H](O)C[C@]5(C)[C@@H](C6=CC(=O)OC6)CC[C@]5(O)[C@@H]4CC[C@]3(O)C2)[C@H](O)[C@H](O)[C@H]1O | inactive
8 | Nc1ccncc1 | inactive
9 | CC[C@@H](CO)NC(=O)[C@@H]1C=C2c3cccc4c3c(cn4C)C[C@H]2N(C)C1 | inactive
10 | COC[C@H]1OC(=O)c2coc3c2[C@@]1(C)C1=C(C3=O)C2CCC(=O)[C@@]2(C)C[C@H]1OC(C)=O (stereo partly drawn) | inactive
11 | COc1ccccc1N1CCNCC1 | inactive
12 | Cc1ccc(S(=O)(=O)N[C@@H](CCCCN)C(=O)CCl)cc1 | inactive
13 | CCCN1CCC[C@@H]2Cc3nc(N)ncc3C[C@H]21 | inactive
14 | CC(=O)[C@H]1CC[C@H]2[C@@H]3CC[C@H]4C[C@](C)(O)CC[C@]4(C)[C@H]3CC[C@]12C | inactive
15 | CC(CCc1ccccc1)NC(C)C(O)c1ccc(O)cc1 (stereo not drawn) | inactive
16 | CC(C)=CCOc1c2occc2cc2ccc(=O)oc12 | inactive
17 | c1ccc(C2CC2)c(OCC2=NCCN2)c1 | inactive

Row | Compound | outcome
18 | C=C(C)[C@H]1Cc2c(ccc3c2O[C@@H]2COc4cc(OC)c(OC)cc4[C@@H]2C3=O)O1 | inactive
19 | Fc1ccc(C(OCCN2CCN(CCCc3ccccc3)CC2)c2ccc(F)cc2)cc1 | inactive
20 | CCC1(C2=NCCN2)Cc2ccccc2O1 (stereo not drawn) | inactive
21 | NN=C(N)N | inactive
22 | NCC(CC(=O)O)c1ccc(Cl)cc1 (stereo not drawn) | inactive
23 | c1ccc2c(c1)OCC(C1=NCCN1)O2 (stereo not drawn) | inactive
24 | O=C1NCN(c2ccccc2)C12CCN(CC1COc3ccccc3O1)CC2 (stereo not drawn) | inactive
25 | CCCN1CCC[C@@H]2Cc3[nH]ncc3C[C@H]21 | inactive
26 | Cc1cccc(C)c1NC1=NCCCS1 | inactive
27 | CNCC(O)c1ccc(O)cc1 (stereo not drawn) | inactive
28 | C[C@]12CCC(=O)C(O)=C1CC[C@@H]1[C@@H]2CC[C@]2(C)C(=O)CC[C@@H]12 | inactive
29 | Cc1cccc(C)c1NC(=O)CN1CCCC1=O | inactive
30 | CCCC(C)(COC(N)=O)COC(=O)NC(C)C (stereo not drawn) | inactive
31 | O=c1[nH]c2ccccc2n1CCCN1CCC(n2c(=O)[nH]c3cc(Cl)ccc32)CC1 | inactive
32 | CC(O)(CS(=O)(=O)c1ccc(F)cc1)C(=O)Nc1ccc(C#N)c(C(F)(F)F)c1 (stereo not drawn) | inactive
33 | NCC(O)c1ccc(O)cc1 (stereo not drawn) | inactive
